High-throughput results as filed in PubChem BioAssay.
In the library only some 1.3% were active in any assay of this set; here they are far more common.
RecA intein inh: blocks M. tuberculosis RecA intein splicing | 290,000 tested, 0.75% active | AID 2221 | inhibition, % (test concentration not listed) | cell-free RecA intein splicing, fluorescence; in the data active = inhibition above about 30%; inconclusive = no clear call, values can overlap the other calls
Target sequence (P9WHJ3 whole entry, looked up): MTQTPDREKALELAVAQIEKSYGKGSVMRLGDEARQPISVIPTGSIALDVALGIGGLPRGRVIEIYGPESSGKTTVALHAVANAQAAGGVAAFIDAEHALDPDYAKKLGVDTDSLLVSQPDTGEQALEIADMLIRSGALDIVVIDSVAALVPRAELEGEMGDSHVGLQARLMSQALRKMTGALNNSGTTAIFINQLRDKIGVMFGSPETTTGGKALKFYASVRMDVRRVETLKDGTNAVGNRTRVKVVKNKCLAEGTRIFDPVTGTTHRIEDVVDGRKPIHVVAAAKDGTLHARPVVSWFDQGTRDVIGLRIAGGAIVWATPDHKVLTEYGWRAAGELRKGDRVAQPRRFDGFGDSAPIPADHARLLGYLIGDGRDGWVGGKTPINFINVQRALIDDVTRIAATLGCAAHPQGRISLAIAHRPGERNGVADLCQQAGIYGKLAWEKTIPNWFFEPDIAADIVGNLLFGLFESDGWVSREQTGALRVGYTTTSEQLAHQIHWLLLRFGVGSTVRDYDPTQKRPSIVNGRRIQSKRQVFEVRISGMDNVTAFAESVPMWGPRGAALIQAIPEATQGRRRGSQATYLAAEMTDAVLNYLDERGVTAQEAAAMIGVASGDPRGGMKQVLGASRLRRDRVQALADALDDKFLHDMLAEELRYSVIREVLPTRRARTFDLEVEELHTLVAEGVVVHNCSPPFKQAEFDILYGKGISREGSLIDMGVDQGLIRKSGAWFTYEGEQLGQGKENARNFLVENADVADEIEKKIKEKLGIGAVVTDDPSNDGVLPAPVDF
PrP UTR inh: suppresses PrP 5' UTR mRNA reporter expression; cell-based PrP 5' UTR mRNA reporter, plate reader; inhibition, % (no concentration beside the values); 340,000 tested, 0.35% active; AID 488862; in the data active = inhibition above about 52%
BJeLR lethal: BJeLR cell viability loss; inhibition, % (no concentration beside the values); 300,000 tested, 0.17% active; BJeLR (HRASV12) viability, CellTiter-Glo ATP luminescence, 48 h; AID 1554; in the data active = inhibition above about 50%; inconclusive = no clear call, values can overlap the other calls
Rv3671c inh: Rv3671c (M. tuberculosis) protease inhibition; P9WHR9; AID 2606; 320,000 tested, 0.048% active; inhibition, % at 5.96 µM; in the data active = inhibition above about 38%;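 also: extracellular domain of Rv3671c used as enzyme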
FadD28 binding: M. tuberculosis FadD28 bisubstrate binding inhibition | AID 588549 | 360,000 tested, 0.22% active | inhibition, % at 12.5 µM | FadD28 bisubstrate probe binding, fluorescence polarization; in the data active = inhibition above about 8.5%, passing the limit was not always enough; inconclusive = no clear call, values can overlap the other calls
UGM FP inh: Mtb UDP-galactopyranose mutase inhibition. purified UGM, fluorescence polarization probe displacement. 320,000 tested, 0.06% active. inhibition, % at 10 µM. P9WIQ1. AID 504406; in the data active = inhibition above about 10%, passing the limit was not always enough; inconclusive = no clear call, values can overlap the other calls
GFP chromophore: counter-screen GFP chromophore formation inhibition; shares compounds with RecA intein inh; cell-free GFP chromophore formation, fluorescence; EC50, µM; 2,100 tested, 83% active; AID 434968; call rule not given here
Of the large screens only hits and unclear results are named; the others gave an inactive call (follow-up assays come after a bar, where shown).

COC(=O)C(C(=O)OC)C(CC(=O)c1ccc(C)cc1)c1cc(OC)c(OC)c(OC)c1 (configuration not stated)	none
CCOc1ccc(OCCC(=O)OCC(=O)N2CCN(S(=O)(=O)c3ccc(C)cc3C)CC2)cc1	none (no result: RecA intein inh, BJeLR lethal, Rv3671c inh, UGM FP inh)
COc1ccc(Nc2cnn(-c3nc4ccccc4s3)c(=O)c2Cl)cc1	RecA intein inh 47.4 | GFP chromophore 6.74
Cc1[nH][nH]c(=O)c1C(c1ccc(Br)cc1)c1c(C)[nH][nH]c1=O	RecA intein inh 98 | GFP chromophore 0.81
CCS(=O)(=O)c1ncc(Cl)c(C(=O)Nc2ccc(S(=O)(=O)N3CCC(C)CC3)cc2)n1	RecA intein inh 96, FadD28 binding 8.9 | GFP chromophore 1.4
CC1(C)CC(=O)C(C(c2ccc(F)cc2)C2C(=O)CC(C)(C)CC2=O)C(=O)C1	none
CSc1nc(O)c(C(c2ccc(O)cc2)c2c(O)nc(SC)[nH]c2=O)c(=O)[nH]1	none (no result: RecA intein inh)
Cc1[nH][nH]c(=O)c1C(c1ccc([N+](=O)[O-])cc1)c1c(C)[nH][nH]c1=O	RecA intein inh 96 | GFP chromophore 0.69
NS(=O)(=O)c1ccc(NC2=CC(=O)C(=O)c3ccccc32)cc1	RecA intein inh 92.1 | GFP chromophore 2.57
O=C1Cc2ccccc2C(=O)N1CCc1ccccc1	RecA intein inh 92.3 | GFP chromophore 5.48
COc1cc(/C=N/NC(=O)CC2(C)OCCCO2)ccc1OCc1ccccc1	RecA intein inh 39.4 | GFP chromophore 3.11
Cn1nc(C(C)(C)C)cc1C(=O)O	none
CN(CC(=O)Nc1ccc(N2CCOCC2)cc1)CC(=O)Nc1cccc(C#N)c1	none | GFP chromophore inactive
O=C1C(Cl)=C(NCCN2CCCCC2)C(=O)c2ccccc21	RecA intein inh 48 | GFP chromophore 26
Cc1[nH]nc2c1C1(CCN(C(=O)OCc3ccccc3)CC1)C(C#N)=C(N)O2	RecA intein inh 80.2 | GFP chromophore 29.8
COc1ccc(C(=O)N/N=C(\C)CC(=O)Nc2ccccn2)cc1OC	none
c1ccc(-c2noc(-c3ccncc3)n2)nc1	none
COc1ccc(C2=Nn3c(nnc3-c3ccccc3Cl)SC2)cc1OCC1CC1	none (no result: RecA intein inh, BJeLR lethal)
CC(C)c1nc2scc(-c3ccc(Cl)cc3)c2c(=O)n1N	none
O=C(NCC1CC1)C1Cc2c(-c3ccc4c(c3)OCO4)ccnc2O1 (configuration not stated)	none (no result: RecA intein inh, PrP UTR inh, BJeLR lethal, Rv3671c inh, UGM FP inh)
C/C(CC(=O)Nc1cc(C)ccn1)=N\NC(=O)COc1cccc(C)c1	RecA intein inh 94.2 (no result: PrP UTR inh, Rv3671c inh, FadD28 binding, UGM FP inh) | GFP chromophore 6.99
C/C(CC(=O)Nc1cc(C)ccn1)=N\NC(=O)c1ccccc1C	RecA intein inh 50.0 | GFP chromophore 33.9
Cc1ccc(-n2nnc3c(SCC(=O)NCC4CCCO4)ncnc32)cc1 (configuration not stated)	RecA intein inh 39.6 | GFP chromophore inactive
Cn1c(SCC(=O)NCC2CCCO2)ncc(C(=O)Nc2ccc(Cl)cc2)c1=O (configuration not stated)	RecA intein inh 54.3 | GFP chromophore inactive
Cc1c(C(N)=O)c(-c2ccccc2)nn1-c1ccccc1	none
COc1ccc2[nH]c3c(Cl)ncnc3c2c1	RecA intein inh 76.2 | GFP chromophore inactive
O=C(Nc1ccc2c(c1)OCO2)c1ccccn1	none (no result: RecA intein inh, BJeLR lethal)
CCOC(=O)C(C#N)(Cc1ccc2ccccc2n1)Cc1ccc2ccccc2n1	none (no result: RecA intein inh, BJeLR lethal, Rv3671c inh, UGM FP inh)
CCc1ccc(C2C(C#N)=C(N)C(C#N)(C#N)C3=CCC(C(C)(C)C)CC32)cc1 (configuration not stated)	RecA intein inh 30.4 | GFP chromophore 15.2
CSc1ccc(C(O)c2ncc(-c3ccc(F)cc3)[nH]2)cc1 (configuration not stated)	none (no result: RecA intein inh, PrP UTR inh, BJeLR lethal, Rv3671c inh, UGM FP inh)
CCCC(=O)OCCNc1cc(SCCC(=O)OC)c2nonc2c1[N+](=O)[O-]	RecA intein inh 39 | GFP chromophore 18
COc1cc(C2CC(c3cccs3)=NN2C(=O)CCl)ccc1OC(F)F (configuration not stated)	RecA intein inh 80, BJeLR lethal 96 | GFP chromophore 1.8
COC(=O)c1nc(-c2ccc3c(n2)C(=O)C(N)=C(OC)C3=O)c(N)c(-c2ccc(OC)c(OC)c2O)c1C	RecA intein inh 93.6, BJeLR lethal 64.4 | GFP chromophore 0.845
COC(=O)CCSc1cc(NCCOC(C)=O)c([N+](=O)[O-])c2nonc12	RecA intein inh 54 | GFP chromophore 24
CC1(C(=O)NS(=O)(=O)Cc2ccccc2C(F)(F)F)CCN1C(=O)Cc1ccsc1 (configuration not stated)	none (no result: RecA intein inh, PrP UTR inh, BJeLR lethal, Rv3671c inh, UGM FP inh)
CCOC(=O)C1CCC(CN(Cc2ccccc2)S(=O)(=O)c2ccc([N+](=O)[O-])cc2)CC1 (configuration not stated)	none
CC(C)[C@H](NC(=O)Nc1ccc(Oc2ccccc2)cc1)C(=O)O	RecA intein inh 62 | GFP chromophore inactive
COc1ccc(-c2cc(NC(C)=O)c3ncc(-c4ccc(F)cc4)n3c2)cc1OC	none (no result: RecA intein inh, PrP UTR inh, BJeLR lethal, Rv3671c inh, UGM FP inh)
CCOC(=O)CSc1nnc(NCC(=O)OC(C)C)c(=O)[nH]1	RecA intein inh 55 | GFP chromophore 37
Cc1ccccc1-c1n[nH]nc1C1=CC(=O)CC(C)(C)C1	none (no result: RecA intein inh, PrP UTR inh, BJeLR lethal, Rv3671c inh, UGM FP inh)
Oc1c(Cl)cc(CN2CCOCC2)c2cccnc12	none (no result: RecA intein inh, BJeLR lethal)
CC(=O)Nc1ccc(NC(=O)c2nc(S(=O)(=O)Cc3cccc(C)c3)ncc2Cl)cc1	RecA intein inh 31 | GFP chromophore 20
O=C(CCl)N1CCN(S(=O)(=O)c2ccc3ccccc3c2)CC1	RecA intein inh 76.0 | GFP chromophore 28.5
OC(c1ccccc1)(c1nc(/C=C/c2ccc(C(F)(F)F)cc2)cs1)C(F)(F)F (configuration not stated)	none (no result: RecA intein inh, PrP UTR inh, BJeLR lethal, Rv3671c inh, UGM FP inh)
C(=N\Nc1nc2ccccc2[nH]1)/c1ccc2c(c1)OCCO2	none
COc1ccc(/C=N/NC(=O)c2nn(-c3ccc(Cl)cc3)c(=O)c3c(N)scc23)cc1	RecA intein inh 40.3 | GFP chromophore 17.1
CNC(=O)c1cc(Cl)c(OC)c(OC)c1	none
C/C(CC(=O)Nc1cc(C)ccn1)=N\NC(=O)c1ccncc1	RecA intein inh 75.0 | GFP chromophore 17
CC(C)(C)OC(=O)N(CCc1ccccc1)Cc1cccc(OCc2cccc(NC(=O)C3CCCC3)c2)c1	none (no result: RecA intein inh, BJeLR lethal, Rv3671c inh, UGM FP inh)
CSc1ccc(C=NNc2ccc(S(=O)(=O)Nc3ccccc3C(=O)O)cc2[N+](=O)[O-])cc1	none (no result: RecA intein inh, BJeLR lethal)
O=C(CN1C(=O)/C(=C\c2cccs2)SC1=S)Nc1cccc(C(=O)O)c1	none
O=C(NCC(O)c1nc2ccccc2[nH]1)c1cc([N+](=O)[O-])ccc1F (configuration not stated)	none (no result: RecA intein inh, PrP UTR inh, BJeLR lethal, Rv3671c inh, UGM FP inh)
CCCCCc1cc(=O)oc2c(C(CCN3CCCC(C)C3)c3ccc(OC)cc3)c(OC)cc(OC)c12 (configuration not stated)	RecA intein inh 37 | GFP chromophore 18
COc1ccc(CN2C[C@@H](CO)O[C@@H](n3cnc4c(NCCN(C)C)ncnc43)C2)cc1	none (no result: RecA intein inh, PrP UTR inh, BJeLR lethal, Rv3671c inh, UGM FP inh)
CSc1ncc(Cl)c(C(=O)Nc2ccc(C)c(C)c2)n1	none (no result: PrP UTR inh)
N#CC1=C(N)Oc2n[nH]c(-c3cccs3)c2C1c1cccs1 (configuration not stated)	RecA intein inh 79.3 | GFP chromophore 10.7
O=C(COC(=O)c1ccc([N+](=O)[O-])o1)NC1CCCCC1	none (no result: RecA intein inh, BJeLR lethal)
CC(=O)c1c(Cl)nc2cccc3c2c1-c1ccccc1C3=O	RecA intein inh 33.3 | GFP chromophore inactive
